TIM10 inh: growth inhibitors of isogenic TIM10 control yeast, primary screen, counter-screen for tim10-1 yeast inhibitor project, luminescence, uHTS. inhibition, % at 10 µM. AID 463195, 2010. 1.4% of 330,000 active. S. cerevisiae TIM10 strain growth, BacTiter-Glo luminescence, 24 h;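 active = inhibition of 40% or more at the single tested concentration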;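 note: wild-type TIM10 isogenic control strain grown at permissive 25 °C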
SKKanGAS inh: S. pyogenes SKKanGAS growth inhibitors in kanamycin, primary screen, streptokinase expression inhibitor project, SKKanGAS strain, BacTiter-Glo luminescence; 6 h; inhibition, % at 7.5 µM; 1.3% of 300,000 active; AID 1662, 2009;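 active = mean replicate score, as percent of positive control median, at least 50; inconclusive = mean below 50 but one replicate at or above 50; inactive = mean and every replicate below 50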;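 note: strain carries kanamycin resistance gene driven by streptokinase promoter and grows in 40 µg/ml kanamycin; loss of luminescence reflects streptokinase promoter inhibition or plain growth inhibition; 0% = median of DMSO wells and 100% = positive control at its reference dose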
tim23-1 inh: growth inhibitors of tim23-1 mutant yeast, primary screen, luminescence, uHTS | S. cerevisiae tim23-1 growth, BacTiter-Glo luminescence, 24 h | inhibition, % at 20 µM | 1.3% of 330,000 active | AID 463212, 2010;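 active = growth inhibition of the mutant yeast at or above 50%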;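 note: temperature-sensitive mutant grown at 25 °C; plate controls were DMSO-treated mutant yeast for no effect and medium wells lacking yeast for full effect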
tim10-1 inh: growth inhibitors of tim10-1 mutant yeast, primary screen, luminescence, uHTS; AID 463190, 2010; inhibition, % at 20 µM; S. cerevisiae tim10-1 ts strain growth, BacTiter-Glo, 24 h; 2.2% of 330,000 active;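 active = inhibition of at least 40%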;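 note: mutant grown at 25 °C; 0% = DMSO wells with yeast and 100% = wells holding no yeast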
PfHsp90 set2: growth inhibition of PfHsp90-expressing yeast, primary screen, antimalarial PfHsp90 inhibitor project, S. cerevisiae, BacTiter-Glo luminescence, single point, set 2. AID 504621, 2011. inhibition, % at 9.4 µM. BacTiter-Glo ATP, 48 h; yeast lacking PDR1 and PDR3 efflux regulators. 0.32% of 310,000 active;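 active = every replicate shows inhibition above about 80%, whatever the replicate mean, limit read from the data; inconclusive = mean inhibition reaches the set limit but some replicate falls short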;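 note: 0% = DMSO neutral controls and 100% = 20 µM radicicol positive controls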
tim10 confirm: growth inhibitors of wild-type TIM10 yeast, confirmation, counter-screen for tim10-1 synthetic lethality project, single concentration, luminescence, S. cerevisiae | AID 463215, 2010 | S. cerevisiae tim10 strain growth, BacTiter-Glo luminescence, 24 h | shares compounds with TIM10 inh | 63% of 4,600 active | inhibition, % at 10 µM;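 active = inhibition of yeast growth at or above a set limit in either of two replicates at 10 µM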;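 note: this counterscreen used the strain with wild-type TIM10; 0% = yeast with DMSO and 100% = medium wells lacking yeast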
Numbers without * were called inactive; u = inconclusive; x = not tested or not shown. The list is not random: actives were taken first. Their share in the collection is about 4.4%.

SMILES	TIM10 inh	SKKanGAS inh	tim23-1 inh	tim10-1 inh	PfHsp90 set2	tim10 confirm
O=c1c(O)c(-c2cc(O)c(O)c(O)c2)oc2cc(O)cc(O)c12	-20	x	23	-11	-2	x
CC(=O)CSc1ncnc2sc3c(c12)CCC(C)C3 (stereo unspecified)	43*	-1	37	40	-30	-5
CC(C)c1ccc(Nc2nc(Cl)nc(Cl)n2)cc1	1	0	-1	-10	-6	x
COc1cc2c(cc1NC(=O)CN(C)Cc1nc3ccccc3c(=O)[nH]1)oc1ccccc12	42*	20	27	27	x	-25
Cc1cc(N/N=C/c2ccccc2O)c2ccccc2n1	59*	-1	32	29	-19	27*
CCCN(CC(=O)Nc1ccccc1C)C(=O)CCCc1c[nH]c2ccccc12	3	x	13	6	-5	x
CC(C)(C)c1cc(NC(=O)Nc2ccc(Br)cc2Cl)no1	42*	-2	30	29	16	41*
Cc1ccc(S(=O)(=O)Cc2cc(F)c([N+](=O)[O-])cc2[N+](=O)[O-])cc1	89*	6	-8	29	73	68*
O=[N+]([O-])c1ccc(S(=O)(=O)N2CCN(c3ccc(N4CCOCC4)nn3)CC2)cc1	-5	0	-6	4	-23	x
COC(=O)C1=C(C)N(c2ccccc2)C(=S)NC1c1ccccc1C(F)(F)F (stereo unspecified)	50*	10	36	37	11	16
O=S(=O)(NCC(c1ccco1)N1CCCCC1)c1ccccc1C(F)(F)F (stereo unspecified)	8	x	19	30	5	x
Cc1nc(-c2ccccn2)nc(SCC(=O)c2ccc(F)cc2)c1Cl	41*	85*	41	29	14	42*
Cc1c(C(=O)N2CCOCC2)oc2ccc(S(=O)(=O)N3CCCC3)cc12	7	3	-1	8	-39	x
Cc1ccsc1/C=N/NC(=S)NCc1ccccc1	54*	0	28	35	-9	44*
Cc1cc(NC(=O)CCC(=O)N(c2ccccc2)C(C(=O)NC2CCCC2)c2ccc(F)cc2)no1 (stereo unspecified)	-6	5	-5	-15	6	x
Cc1ccc(C(=O)NNC(=S)NC(=O)c2ccc(Cl)cc2)cc1	48*	100*	36	38	-8	31*
COc1cc(Cl)ccc1OCc1cc(C(=O)N2CCN(c3ccccn3)CC2)no1	55*	4	43	17	-36	68*
COc1cc(OC)c(N2CC(C(=O)Nc3cccc(C(=O)NC4CC4)c3)CC2=O)cc1Cl (stereo unspecified)	82*	x	-4	-1	-7	-4
CC(C)CC(=O)NC(=S)Nc1ccc(NC(=O)c2ccco2)cc1	46*	-1	40	15	30	-23
CC(C)(C)NC(=O)C(c1cccs1)N(CC1CCCO1)C(=O)c1ccc(-c2ccccc2)[nH]1 (stereo unspecified)	42*	3	33	25	1	-11
COc1ccccc1NCC(=O)N/N=C/c1c(O)ccc2ccccc12	-17	42	2	-20	7	x
CCNc1ccc(Br)cc(C(=O)/C=C/c2ccccc2Cl)c1=O	45*	-2	27	39	x	17
COc1ccccc1C(=O)NCCC(=O)NNC(=O)c1ccccc1O	96*	-4	8	-3	1	-8
Cc1ccc(CNC(=O)C2CCC(=O)N(CCCN3CCOCC3)C2)cc1 (stereo unspecified)	0	3	11	6	-3	x
CCOc1ccc(S(=O)(=O)N2CCC(C(=O)Nc3ccc(C)c(S(=O)(=O)N4CCOCC4)c3)CC2)cc1	x	x	x	x	0	x
SMILES	TIM10 inh	SKKanGAS inh	tim23-1 inh	tim10-1 inh	PfHsp90 set2	tim10 confirm
CCOc1ccccc1CNC(=O)c1ccc(NC(=O)C2=C(C)OCCS2)cc1	-20	35	20	33	-5	x
OC(CNc1ncnc2sccc12)c1ccccc1 (stereo unspecified)	14	-5	-4	-9	1	x
CCOC(=O)c1nnn(-c2ccc([N+](=O)[O-])cc2[N+](=O)[O-])c1C	41*	5	44	23	12	37*
Cc1ccc(NC(=O)COc2ccc3c(c2)OCO3)c(Cl)c1	-12	x	2	-9	3	x
CCc1nc2sc3c(c2c(=O)n1N)CC(C)(C)OC3	-5	-7	15	6	0	x
COc1ccc(OCC(=O)NC(=S)N2CCCc3ccccc32)cc1	-3	2	9	-4	-8	x
O=c1[nH]nc(Br)c(=O)n1C(c1ccccc1)c1ccccc1	x	x	x	x	10	x
Cc1ccc(O)c(C(=O)/C=C/c2ccc3c(c2)OCCCO3)c1	49*	-48	37	38	-7	56*
O=C(Nc1ccc(N2CCCC(O)C2)cc1)c1snc2c(=O)[nH]cnc12 (stereo unspecified)	-6	30	-7	1	20	x
N#C/C(=C\c1cccn1-c1ccccc1)C(=O)NC1CCCCC1	30	-1	38	34	12	x
CCn1c(CC(=O)Nc2ccc(C)cc2)nnc1SCC(=O)N1CCOCC1	-16	-2	3	6	-53	x
Nc1ncnc2c1ncn2[C@@H]1O[C@H](CNS(=O)(=O)c2cc(S(=O)(=O)c3ccccc3)cs2)[C@@H](O)[C@H]1O	-11	x	33	3	16	x
Cn1c(SCC(=O)N/N=C/c2ccc([N+](=O)[O-])s2)nnc1-c1ccccc1	71*	8	43	28	u	82*
S=c1[nH]nc(-c2cc(-c3ccccc3)n[nH]2)n1/N=C/c1ccccc1	-10	1	-7	-3	-21	x
O=C(N/N=C/C1C(c2ccccc2)C1(Cl)Cl)c1cccc(Cl)c1 (stereo unspecified)	40*	8	44	37	-18	12
CC(C)Cn1c(N)c(C(=O)COC(=O)c2ccc(Br)cc2)c(=O)n(C)c1=O	16	x	34	16	-24	x
COc1ccc(CN=Cc2[nH]c3ccc(Br)c(Cl)c3c2O)cc1	41*	11	14	10	10	19
CN(C)C(=S)Nc1cccc(C(F)(F)F)c1	16	-7	25	6	-1	x
O=C(NC12CC3CC(CC(C3)C1)C2)N(Cc1ccccc1)Cc1ccncc1	44*	-3	37	30	x	32*
Cn1c(N2CCN(C(c3ccccc3)c3ccccc3)CC2)nc2c1c(=O)[nH]c(=O)n2C	20	3	10	2	-12	x
N#CC1=C(N)SC(N)=C(C#N)C1CCc1ccccc1	70*	11	33	30	-1	-14
COc1ccccc1N1CCN(C(=O)c2cc(-c3cccc(Cl)c3)on2)CC1	43*	18	42	40	-1	31*
O=C(Nc1nc(-c2ccccn2)cs1)C1CCCC1	15	-2	2	28	-5	x

Assay outcomes: PubChem, several laboratories
